# Source: ChEMBL document CHEMBL4513146, “CO-ADD screening of Karazin Kharkiv National University (Ukraine) compounds”
# Entries with a potency or affinity are not part of this list.
# Tests used:
# Klebsiella pneumoniae = conditions: Concentration 32 ug.mL-1;; ASSAY_TEST Inhibition of Bacterial Growth; detection method Absorption (OD600); MEDIA CAMHB; plate type 384well; NBS; CORNING #3640; time 18 hr
# Candida albicans = conditions: Concentration 32 ug.mL-1; ASSAY_TEST Inhibition of Fungal Growth; detection method Absorption (OD530)
# Cryptococcus neoformans = conditions: Concentration 32 ug.mL-1; ASSAY_TEST Inhibition of Fungal Growth; detection method Resazurin; Absorption (OD600-OD570); plate type 384well; NBS; CORNING #3640
SMILES,Inhibition (Klebsiella pneumoniae),Inhibition (Candida albicans),Inhibition (Cryptococcus neoformans)
CC(C)(C)NC(=O)Cn1nc2n(Cc3cccs3)c(=O)c3sccc3n2c1=O,3.31%,-0.71%,-8.9%
COc1ccc(-c2cc3c4nnc(SCC(=O)NCc5ccccc5Cl)n4ccn3n2)cc1,6.77%,1.79%,-22.52%
COc1ccc(NC(=O)Cn2nc3ccc(-c4ccc(C)c(C)c4)nn3c2=O)cc1OC,6.13%,32.8%,-43%
COc1ccc(CN(c2cc(C)cc(C)c2)S(=O)(=O)c2cccn3c(C)nnc23)cc1,-1.14%,2.31%,-5.62%
Cc1cc2nn(CC(=O)Nc3ccc(C)c(F)c3)c(=O)n2c(Nc2ccc(C)c(F)c2)n1,13.96%,19.28%,-10.18%
